High-throughput results deposited in PubChem by National Center for Advancing Translational Sciences (NCATS).
FLuc modulator = counter-screen for miR-21 project: firefly luciferase inhibitors or activators; P08659; purified FLuc, Km substrates, luminescence inhibition; Potency, µM (series often up to 57.5 µM), actives largely listed as inhibitors; 6.9% of 360,000 active; AID 588342; further: nearly all actives have a fitted effect of over 55% in size
Target sequence (P08659 whole entry, looked up): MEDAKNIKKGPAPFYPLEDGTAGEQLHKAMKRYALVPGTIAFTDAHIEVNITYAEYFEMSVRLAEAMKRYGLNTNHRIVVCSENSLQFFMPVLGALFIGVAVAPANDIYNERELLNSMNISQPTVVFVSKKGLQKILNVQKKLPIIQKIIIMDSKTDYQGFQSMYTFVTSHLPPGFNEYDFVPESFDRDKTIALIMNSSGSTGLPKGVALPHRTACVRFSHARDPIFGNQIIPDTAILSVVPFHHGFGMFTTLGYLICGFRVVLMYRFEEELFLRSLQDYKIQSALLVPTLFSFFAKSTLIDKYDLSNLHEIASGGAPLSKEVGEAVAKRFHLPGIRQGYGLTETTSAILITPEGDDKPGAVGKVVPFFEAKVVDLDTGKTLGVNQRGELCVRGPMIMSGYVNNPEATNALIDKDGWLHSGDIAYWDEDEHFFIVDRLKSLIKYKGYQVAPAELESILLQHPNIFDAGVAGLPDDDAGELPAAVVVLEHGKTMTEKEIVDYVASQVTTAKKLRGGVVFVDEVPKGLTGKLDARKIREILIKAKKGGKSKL
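Purified P. pyralis luciferase, 10 nM final, with Km-level 10 uM D-luciferin and 10 uM ATP in 50 mM Tris acetate pH 7.5, 10 mM Mg acetate, 0.01% Tween-20, 0.05% BSA; 6-point qHTS titration about 60 µM downward; luminescence read.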
Rab9 promoter act = activators of Rab9 promoter; Huh7 Rab9 promoter-luciferase reporter, luminescence, 24 h; Potency, µM (top dose mostly 9.22 µM), hits mostly activators; 2.8% of 320,000 active; AID 485297; further: nearly all actives have a fitted effect of over 60% in size
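Huh7 reporter line, Rab9 promoter upstream of luciferase. Compound exposure 24 h at 37 °C in reduced-serum medium with 10% FBS. Read-out: luminescence.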
ELG1 genotox = inducers of genotoxicity in HEK293T ELG1-luciferase cells; 1.3% of 330,000 active; Potency, µM (highest dose often 46 µM), actives largely listed as activators; HEK293T ELG1-luciferase reporter, luminescence, 16 h; AID 504466; further: nearly all actives have a fitted effect of over 60% in size
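DMSO vehicle served as control against compound-treated ELG1-luciferase HEK293T cells; exposure lasted 16 hr at 37 °C and 5% CO2, followed by ONE-Glo luminescence detection after 30 min.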
NPC1 promoter act = activates the NPC1 promoter. Huh7 NPC1 promoter luciferase reporter, 24 h. Potency, µM (titrated, usually from 9.22 µM), most hits filed as activators. 2.4% of 320,000 active. AID 485313; further: nearly all actives have a fitted effect of over 60% in size
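Readout is luciferase luminescence, reflecting NPC1 promoter activation in stably transfected Huh7 cells after 24 h compound exposure at 37 °C in reduced-serum medium with 10% FBS.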
SMN2 splice enh = increases expression of the SMN2 splice variant; HEK293 SMN2-luciferase splicing reporter, luminescence, 30-36 h; Potency, µM (doses to about 46.1 µM), actives largely listed as activators; 2.8% of 210,000 active; AID 1458; further: nearly all actives have a fitted effect of over 55% in size
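HEK293 cells carry an SMN2 minigene-luciferase reporter in which exon 7 inclusion puts luciferase in frame. Cells were seeded at 2000 cells/well, attached for 10-12 hours, then exposed to compounds for 30-36 hours at 37C before ONE-Glo luminescence.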
ELG1 repair inh = ELG1-dependent DNA repair inhibition. 2.3% of 330,000 active. HEK293T ELG1-luciferase reporter, luminescence, 16 h; DNA damage induced by 5-fluorouridine. AID 504467. Potency, µM (series often up to 46.1 µM), usual class: inhibitors; further: nearly all actives have a fitted effect of over 55% in size
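DMSO vehicle served as the neutral condition. Each well held 2,000 cells given 5-fluorouridine plus compound; after 16 hr at 37 °C/5% CO2, ONE-Glo was added and luciferase measured 30 min later.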
Hits are given with their value; 0 = inactive; ? = inconclusive; - = no result given. Most compounds without a hit are left out; they make up all but 9.3% or so of the library. The call rests on the fitted dose curve; in most records, active means well fitted curve in the direction sought with a large enough effect; inconclusive means small, poorly fitted or top-dose-only effect, or another doubt; inactive means no such curve, though single readings can be large; an effect the other way counts as inactive or inconclusive.

SMILES	FLuc modulator	Rab9 promoter act	ELG1 genotox	NPC1 promoter act	SMN2 splice enh	ELG1 repair inh
CCOC(=O)c1cc(-c2ccc3c(c2)OCCO3)nc2c1c(C)nn2CCC#N	0	0	0	0	0	6.5µM
O=C(Nc1ccc2c(c1)OCCO2)c1cccnc1Oc1ccc(Cl)cc1	0	0	0	0	-	?
Cc1nc(NC(=O)c2ccc([N+](=O)[O-])cc2Cl)sc1C(=O)N(C)C	0	0	0	0	0	0
C(=NC12CN3CN(CN(C3)C1)C2)c1ccc2c(c1)OCO2	0	0	0	0	0	0
Brc1cc2c(cc1-c1nc3ccccc3s1)OCO2	12µM	0	0	0	-	?
COc1ccccc1/C=C1/SC(=S)N(CCC(=O)Nc2cccnc2)C1=O	0	0	0	0	-	0
O=C(/C=C/c1cccs1)N1CCCC1	0	0	0	0	-	?
NC(=O)c1c(NC(=O)C2CCCO2)sc2c1CCCCC2 (stereo unspecified)	17µM	?	?	0	?	?
NC(=S)n1[nH]c(-c2ccc([N+](=O)[O-])cc2)c(N=Nc2ccccc2[N+](=O)[O-])c1=O	0	0	0	0	0	?
O=C(Nc1ccc(N2CCOCC2)cc1)c1cc(-n2cnnc2)ccc1Cl	0	0	0	0	-	0
O=C(CC1C(=O)NCCN1Cc1c(F)cccc1Cl)NCCc1ccccn1 (stereo unspecified)	0	0	0	0	-	0
CC(=O)Nc1nc(C)nc(-c2ccccc2OC(C)=O)n1	0	0	0	0	0	0
COc1cc(C(=O)NC(=S)Nc2nc(-c3ccc(F)cc3)cs2)cc(OC)c1OC	0	0	0	0	-	0
COc1ccc(OC)c(-c2csc(N(Cc3ccco3)C(=O)c3ccco3)n2)c1	0	0	0	0	0	18.3µM
O=C(O)c1ccccc1NN=C1CCCCC1	11µM	?	?	?	-	?
CC(C)(C)C(=O)Nc1ccc(-c2nc3ccccc3s2)cc1	0.015µM	-	-	-	-	-
COC(=O)CNC(=O)[C@@]1(C)C=C[C@@H](Cc2ccccc2)N1C(C)=O	-	-	-	-	14µM	-
CC1=NN(C(N)=S)C(=O)C1N=Nc1ccc(Cl)cc1Cl (stereo unspecified)	24µM	4.5µM	?	3.2µM	-	?
O=C(NNC(=O)c1cc2ccccc2o1)c1ccncc1	-	-	0	-	-	0
Cc1ccc(Nc2nc(NCCO)c3ccccc3n2)cc1C	7.6µM	0	0	0	-	0
COc1cc2c(C(=O)N3CCN(C)CC3)c(C)oc2cc1Br	0	0	0	0	0	0
COc1ccc(NC(=O)c2cc([N+](=O)[O-])ccc2O)cc1	0.13µM	0.0003µM	?	0.002µM	-	?
Nc1ccc(C(=O)Nc2ccc3nc(-c4ccncc4)[nH]c3c2)cc1	16.9µM	0	0	0	?	0
CCN(CC)c1ccc(/C=N/Nc2ccccc2)c(O)c1	21µM	0	0	0	0	0
O=C(Nc1ccon1)c1ccc2c(c1)OCO2	?	?	?	0	?	?
SMILES	FLuc modulator	Rab9 promoter act	ELG1 genotox	NPC1 promoter act	SMN2 splice enh	ELG1 repair inh
CCCc1nn(C)c(C(=O)Nc2cccc(CC)c2)c1Cl	17µM	?	0	?	?	?
COc1ccc(Cn2ccnc2CO)cc1[N+](=O)[O-]	0	0	0	0	-	0
O=C(Nc1ccnn1C1CCN(C2CCCCC2)CC1)c1cccc(F)c1	0	0	0	0	-	0
Fc1ccc(C2=NNC(=NCc3ccccc3)SC2)cc1F	?	?	0	?	?	?
COc1cc(C(=O)O)cc(NC(=O)c2cccs2)c1OC	?	0	0	0	-	?
O=C(CCCN1C(=O)/C(=C/c2ccccc2OC(F)F)SC1=S)Nc1cccnc1	-	-	0	-	-	21µM
Cc1nc(CCN2C(=O)c3ccccc3C2=O)n[nH]1	0	0	0	0	0	0
CC(=O)c1ccc(NC(=O)c2cc3ccccc3o2)cc1	?	0.63µM	2.6µM	1µM	-	?
CCCOc1ccc(C(=O)Nc2ccc(S(=O)(=O)Nc3cc(C)nc(C)n3)cc2)cc1	15µM	0	0	0	-	0
C/C(=N\NC(=O)c1sccc1C)c1ccncc1	17µM	3.2µM	10µM	?	-	?
O/N=C/c1ccn(-c2ccc(Br)cc2)c1	23.9µM	0	0	0	0	?
CCCCCCCOc1ccc(-c2ccc(C#N)cn2)cc1	0	0	0	0	0	0
CNC(=S)/N=C/NOCc1ccc(Cl)cc1Cl	0	0	0	0	0	12µM
O=C(Nc1nccs1)c1ccc(-c2ccc(F)cc2)o1	2.13µM	3.55µM	?	2.24µM	11.2µM	?
COc1ccc([C@H]2CC(=O)C=C(c3ccc(C)c(F)c3)C2)cc1	0	0	0	0	-	0
COC(=O)c1cc(Br)c(=O)n(-c2nccs2)c1	0	0	0	0	0	0
O=C(COc1ccccc1Cl)Nc1ccc(N2CCN(C(=O)c3ccccc3)CC2)cc1	0	0	0	0	-	13µM
NC(=O)c1ccccc1NC(=O)/C=C/c1cccc(Cl)c1	6.75µM	2.24µM	0	3.16µM	11.2µM	?
O=C(Cc1cccs1)N/N=C/C(Br)=C/c1ccccc1	?	4µM	?	3.2µM	?	?
CCCNC(=O)COC(=O)c1cc(-c2ccc(OC)cc2)nc2ccccc12	?	0	0	0	0	0
Cc1cccnc1NC(=O)CCNS(=O)(=O)c1ccc2c(c1)c(=O)n(C)c(=O)n2C	0	0	?	0	0	0
Cc1ccc(OCC(=O)O/N=C(\N)c2ccccn2)cc1	13.5µM	2.51µM	?	3.98µM	12.6µM	?
CCOC(=O)c1c(N)sc2c1C1CCN2CC1	0	0	0	0	-	?
CCN1CCN(c2cc(C)c3cc(NC(=S)N4CCCCC4)ccc3n2)CC1	0	0	0	0	0	0
CCc1cc(C(=O)N2CCCC(CCC(=O)N3CCN(c4ccccn4)CC3)C2)no1 (stereo unspecified)	0	0	0	0	-	?
CCCCOCCCNC(=O)COc1ccccc1	0	0	0	0	0	0
NC(=O)CC(NC(=O)c1ccccc1)c1ccc(N2CCN(c3ccc(F)cc3)CC2)c([N+](=O)[O-])c1 (stereo unspecified)	0	0	0	0	-	?
Cn1nnc2cc(C(=O)Nc3ccc(Cl)cc3)ccc21	0	3.5µM	?	?	0	?
Cn1c(SCC(=O)N2CCCc3ccccc32)nnc1-c1ccccc1	0	0	0	0	0	0
O=C(/C=C/c1ccc2c(c1)OCCCO2)c1ccc2ccccc2c1O	2.7µM	?	?	3.2µM	0	?
